Data on 52 compounds can be found in ChEMBL document CHEMBL3988442, “University of Dundee, Small-Polar-MMV Screening Library” (2021).

The target of assay [1] is T1, Aspartate--tRNA(Asp/Asn) ligase (Mycobacterium tuberculosis (strain ATCC 25618 / H37Rv)) (UniProt P9WFW3). Further: in the data most compounds retested in dose-response had high values.
T1 sequence (whole entry): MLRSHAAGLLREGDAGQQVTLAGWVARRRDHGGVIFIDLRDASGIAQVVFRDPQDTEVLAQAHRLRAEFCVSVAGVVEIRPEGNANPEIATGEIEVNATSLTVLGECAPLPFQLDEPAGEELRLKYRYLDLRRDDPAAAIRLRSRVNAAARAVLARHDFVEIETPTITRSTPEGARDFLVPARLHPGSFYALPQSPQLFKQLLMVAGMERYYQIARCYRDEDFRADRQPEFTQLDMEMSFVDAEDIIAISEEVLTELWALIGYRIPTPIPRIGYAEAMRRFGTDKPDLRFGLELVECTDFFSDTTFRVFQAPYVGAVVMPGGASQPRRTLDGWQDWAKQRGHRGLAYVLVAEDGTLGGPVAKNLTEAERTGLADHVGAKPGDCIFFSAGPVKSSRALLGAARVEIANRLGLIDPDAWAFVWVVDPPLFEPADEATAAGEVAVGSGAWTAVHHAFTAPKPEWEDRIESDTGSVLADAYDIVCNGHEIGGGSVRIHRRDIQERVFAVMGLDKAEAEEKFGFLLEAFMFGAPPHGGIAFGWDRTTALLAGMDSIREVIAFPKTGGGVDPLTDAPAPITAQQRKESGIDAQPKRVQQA
Kind of assay: Assay for Asp RNA synthetase-1 from Mycobacterium tuberculosis. The following applies: 30 µM. Set-up: scale not given: direction of the effect not stated beside the values. It counts as functional.

Assay [2] deals with Shiga toxin 2 (Escherichia coli O157:H7) (UniProt P09385+P09386). Kind of assay: E. coli 0.157:H7 Shiga Toxin SOP - stx2 screening assay. As to conditions: 30 µM. In kind it is functional. Further details: scale not given: direction of the effect not stated beside the values.

`Cn1cc(-c2csc(N3CCN(C(=O)OC(C)(C)C)CC3)n2)cn1`: the values for the Percent Effect in assay [1] and in assay [2] were 0.501% and -1.73%, respectively.

For the compound `O=C(CCN1CCOC(Cn2cccn2)C1)NC1CCCC1` (centres undefined), the Percent Effect is -1.67% in assay [1] and -51.9% in assay [2].

Take `COc1ccc(C2CCCCCN2S(=O)(=O)N(C)C)cc1` (centres undefined): the Percent Effect in assay [1] is -8.89%; in assay [2] it was -9.69%.

Turning to `COCC(=O)NCCn1ccc2c(OC)cccc21`, the results for the Percent Effect in assay [1] and in assay [2] were -1.31% and -26.2%, respectively.

For the compound `CC(C)CCC(=O)NC(C)c1nnc2n1CCCCC2` (centres undefined), the values for the Percent Effect in assay [1] and in assay [2] were 1.76% and -17.4%, respectively.

Take `CN(CCC#N)C(=O)CN1CCCC1c1ccsc1` (centres undefined): the Percent Effect came to 2.1% in assay [1] and 22% in assay [2].

For `CNc1cncc(C2CCCN2Cc2ccccn2)n1` (centres undefined), the Percent Effect in assay [1] is -3.38%; in assay [2], -10.2%.

As for `O=C(NC1CCCC1)[C@@H]1CN(Cc2nccs2)C[C@H]2OCC[C@H]21`, the Percent Effect was 4.4% in assay [1] and -7.97% in assay [2].

As for `CC(C)(O)CN1CCN(C(=O)c2sccc2C2CC2)CC1`, the Percent Effect was determined as 0.16% in assay [1] and 10.1% in assay [2].

On to `Cc1cc(C)n(CC2CCCN2C(=O)c2ccc3c(c2)nnn3C)n1` (centres undefined), for which the Percent Effect is 5.23% in assay [1] and -34.8% in assay [2].

`CS(=O)(=O)NC1CCN(C(=O)NCCNc2ccccn2)CC1`: the figures for the Percent Effect in assay [1] and in assay [2] were 3.96% and 19.1%, respectively.

`CC(NC(=O)N1CCCN(Cc2cccs2)CC1)c1cccnc1` (centres undefined): the values for the Percent Effect in assay [1] and in assay [2] were -7.21% and 15.3%, respectively.

Regarding `CCN(CC)Cc1ccc(C(=O)N2CCN(CC(C)O)CC2)cc1` (centres undefined), the Percent Effect in assay [1] came to 0.607%; in assay [2], 8.97%.

For `Cc1nn2c(N3CCC(O)C3)cc(-c3ccccc3)nc2c1C` (centres undefined), the Percent Effect is -2.73% in assay [1] and -33.6% in assay [2].

For `CCCNC(=O)c1sccc1N(C)S(=O)(=O)c1ccc(Cl)cc1`, the Percent Effect in assay [1] was 12.9%; in assay [2], -24.4%.

As for `COc1ccccc1CC(=O)N1CC[C@@]2(CCCO2)[C@@H](OC)C1`, the Percent Effect in assay [1] is 4.54%; in assay [2] it was 52.7%.

Take `CN(C)c1ncc(CN2CCOC(C(=O)Nc3ccccc3)C2)cn1` (centres undefined): the values for the Percent Effect in assay [1] and in assay [2] were 6.13% and -0.28%, respectively.

As to `Cc1occc1C(=O)N1CCC2(CCC2NC(=O)c2ccn(C)c2)CC1` (centres undefined), the figures for the Percent Effect in assay [1] and in assay [2] were -3.29% and 13.8%, respectively.

In the case of `O=C(NCCNc1ncccn1)N1CCCC(C(F)(F)F)C1` (centres undefined), the Percent Effect in assay [1] amounted to 4.41%; in assay [2], 1.25%.

Consider `Cc1cc(C)n(-c2cncc(NCCNC(=O)C(C)C)n2)n1`, for which the results for the Percent Effect in assay [1] and in assay [2] were 8.76% and 2.01%, respectively.

Consider `Cc1cc(C(=O)NCC2COCc3c(C)nnn3C2)no1` (centres undefined), for which the Percent Effect in assay [1] is 2.38%; in assay [2], -17.1%.

Regarding `Cc1ccc(C(=O)N2CCn3cc(CN(C)Cc4ccco4)nc3C2)o1`, the values for the Percent Effect in assay [1] and in assay [2] were -0.889% and -35.1%, respectively.

For the compound `CCOC(=O)CCC(=O)NC(C)c1ccc(NC(=O)CC)cc1` (centres undefined), the Percent Effect was -8.03% in assay [1] and -0.224% in assay [2].

For the compound `CC(=O)NCC1CCN(C(=O)c2csc(-c3ccc(C)cc3C)n2)CC1`, the Percent Effect in assay [1] is 5.3%; in assay [2], 14%.

As for `Cc1csc(N2CCN(C(=O)CCc3ccccn3)CC2)n1`, the figures for the Percent Effect in assay [1] and in assay [2] were 5.27% and 20.4%, respectively.

`Cc1ccc(-c2csc(N)c2C#N)cc1`: the Percent Effect in assay [1] is -4.7%; in assay [2], -3.71%.

Consider `Cc1c(C(=O)NCC2CCCO2)nnn1-c1cccc2c1CCN(C)C2` (centres undefined), for which the values for the Percent Effect in assay [1] and in assay [2] were 3.06% and -26.5%, respectively.

For the compound `O=C(Cc1c[nH]c2ccccc12)N1CCN(C(=O)c2ccoc2)CC1`, the Percent Effect in assay [1] was 7.22%; in assay [2] it was -16.5%.

As for `CN(C)[C@@H]1CCN(C(=O)NC2CCCC2)[C@H]1Cc1cnn(C)c1`, the Percent Effect in assay [1] was -2.75%; in assay [2], -11.7%.

As for `Cc1cc(C)n(C2CCCN(C(=O)CCCNc3ncccn3)C2)n1` (centres undefined), the values for the Percent Effect in assay [1] and in assay [2] were -5.54% and -43.3%, respectively.

`Cc1noc(C2CCN(C(=O)CN(C)c3ccc(Cl)cn3)CC2)n1`: the Percent Effect in assay [1] was -1.59%; in assay [2], -21.6%.

For the compound `COc1cc(CCC(=O)NC2CC2)ccc1OCC(F)(F)F`, the Percent Effect in assay [1] worked out at 1.01%; in assay [2], 30.2%.

For `C[S+]([O-])c1nncn1CC(=O)c1cccc(Cl)c1` (centres undefined), the figures for the Percent Effect in assay [1] and in assay [2] were -0.917% and -33.8%, respectively.

Turning to `CS(=O)(=O)NC[C@]12COC[C@H]1CN(C(=O)c1ccccc1)C2`, the Percent Effect in assay [1] is -2.14%; in assay [2], -16.8%.

For `CC(C)N(C)Cc1cnc2n1CCN(C(=O)NC1CCCC1)C2`, the Percent Effect in assay [1] was -1.4%; in assay [2], -28.1%.

On to `CCOC(=O)c1sc2ccsc2c1CNC(=O)CC`, for which the Percent Effect in assay [1] was 1.08%; in assay [2], -9.72%.

As to `CCN1CCN(CC(C)(O)c2cccc(C(F)(F)F)c2)CC1` (centres undefined), the Percent Effect is 3.38% in assay [1] and 6.41% in assay [2].

Regarding `CC1CN(CC2CCCCC2)CCN1c1ccc2nncn2n1` (centres undefined), the Percent Effect in assay [1] is -1.32%; in assay [2] it was -96.5%.

Regarding `c1cnn(CC2CCCN2c2ncnc3sccc23)c1` (centres undefined), the Percent Effect turned out to be 5.36% in assay [1] and 26.3% in assay [2].

Regarding `Cc1cnn(CC2CCCN2C(=O)CCc2nc3ccccc3[nH]2)c1` (centres undefined), the Percent Effect in assay [1] was -0.857%; in assay [2] it was -31.6%.

Take `Cc1cnc(N2CCn3cc(CNC(=O)CC4CC4)nc3C2)nc1`: the Percent Effect was 2.93% in assay [1] and -22.4% in assay [2].

In the case of `Cc1ccc(NC(=O)N(C)Cc2cnn(C)c2)cc1OCC(F)F`, the Percent Effect was 5.84% in assay [1] and -4.22% in assay [2].

Take `C[S+]([O-])c1nncn1CC(=O)c1ccc2c(c1)CCO2` (centres undefined): the Percent Effect in assay [1] is 3.29%; in assay [2], -38.1%.

`Cc1ncc(-c2ccnc(N3CCCCCC3)n2)c(-c2cccnc2)n1`: the Percent Effect in assay [1] was 7.25%; in assay [2], -25.4%.

On to `Cn1cccc1C(=O)N1CCN(Cc2ccncc2)c2ncccc2C1`, for which the Percent Effect in assay [1] was 0.0582%; in assay [2] it was -10%.

`Cc1nc(C2CCCN(C(=O)c3cnn(C(C)(C)C)c3)C2)no1` (centres undefined): the Percent Effect in assay [1] is -4.47%; in assay [2] it was -34.6%.

As to `CSc1ccc(C(CNC(=O)C2CC2)N2CCc3sccc3C2)cc1` (centres undefined), the Percent Effect in assay [1] is -0.15%; in assay [2], 11.2%.

On to `Cc1ccc(C)c(CNC(=O)NC(C)(C(=O)O)c2ccco2)c1` (centres undefined), for which the values for the Percent Effect in assay [1] and in assay [2] were 4.16% and 17%, respectively.

On to `CC(=O)N1CCCN(C(=O)NCc2ccccn2)CC1`, for which the values for the Percent Effect in assay [1] and in assay [2] were 3.93% and 16.9%, respectively.

Consider `Cc1noc(CN2CCC(c3ccnn3CCO)CC2)n1`, for which the figures for the Percent Effect in assay [1] and in assay [2] were -2.2% and 4.21%, respectively.

In the case of `CCn1cc(NC(=O)NCC(C)O)cn1` (centres undefined), the Percent Effect in assay [1] was -3.08%; in assay [2], 3.43%.

As to `CN1CCCc2cc(CNC(=O)c3ccc(NC4CC4)nc3)ccc21`, the figures for the Percent Effect in assay [1] and in assay [2] were -3.1% and -12.6%, respectively.
